# Measured values as given in PMC12214610.
# Legend:
# [1] = biological target: Large ribosomal subunit protein uL22 (UniProt P61175)
# [2] = biological target: Actin, cytoplasmic 2 (UniProt P63261)
# [3] = biological target: Elongation factor 1-alpha 1 (UniProt P68104)
# [4] = biological target: Heat shock 70 kDa protein 1B (UniProt P0DMV9)
# [5] = biological target: Heat shock cognate 71 kDa protein (UniProt P11142)
# [6] = biological target: Peptidyl-prolyl cis-trans isomerase A (UniProt P62937)
# [7] = biological target: Large ribosomal subunit protein uL5 (UniProt P62399)
# [8] = biological target: Small ribosomal subunit protein uS5 (UniProt P0A7W1)
# [9] = biological target: Small ribosomal subunit protein bS1 (UniProt P0AG67)
# [10] = biological target: Small ribosomal subunit protein uS3 (UniProt P0A7V3)
# [11] = biological target: Large ribosomal subunit protein uL2 (UniProt P60422)
# [12] = biological target: Small ribosomal subunit protein uS8 (UniProt P0A7W7)
# [13] = biological target: Cofilin-1 (UniProt P23528)
# Cofilin-1, sequence (P23528 whole entry): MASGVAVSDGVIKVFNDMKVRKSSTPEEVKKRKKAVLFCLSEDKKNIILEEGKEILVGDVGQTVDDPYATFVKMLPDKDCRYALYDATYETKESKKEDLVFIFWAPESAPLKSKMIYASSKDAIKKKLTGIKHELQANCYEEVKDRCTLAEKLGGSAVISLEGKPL
# [14] = biological target: Small ribosomal subunit protein uS19 (UniProt P0A7U3)
# [15] = biological target: Large ribosomal subunit protein bL9 (UniProt P0A7R1)
# [16] = biological target: DNA-binding protein HU-beta (UniProt P0ACF4)
# [17] = biological target: Large ribosomal subunit protein eL6 (UniProt Q02878)
# [18] = biological target: 30S ribosome-binding factor (UniProt P0A7G2)
# [19] = biological target: Large ribosomal subunit protein uL24 (UniProt P60624)
# [20] = biological target: Small ribosomal subunit protein uS13 (UniProt P0A7S9)
# [21] = biological target: Large ribosomal subunit protein uL4 (UniProt P36578)
# [22] = biological target: Small ribosomal subunit protein uS4 (UniProt P46781)
# [23] = biological target: Large ribosomal subunit protein eL36 (UniProt Q9Y3U8)
# [24] = biological target: Small ribosomal subunit protein bS21 (UniProt P68679)
# [25] = biological target: Adenylyl cyclase-associated protein 1 (UniProt Q01518)
# [26] = biological target: Large ribosomal subunit protein eL20 (UniProt Q02543)
# [27] = biological target: Large ribosomal subunit protein eL24 (UniProt P83731)
# [28] = biological target: Small ribosomal subunit protein uS11 (UniProt P62263)
# Heat shock cognate 71 kDa protein, sequence (P11142 whole entry): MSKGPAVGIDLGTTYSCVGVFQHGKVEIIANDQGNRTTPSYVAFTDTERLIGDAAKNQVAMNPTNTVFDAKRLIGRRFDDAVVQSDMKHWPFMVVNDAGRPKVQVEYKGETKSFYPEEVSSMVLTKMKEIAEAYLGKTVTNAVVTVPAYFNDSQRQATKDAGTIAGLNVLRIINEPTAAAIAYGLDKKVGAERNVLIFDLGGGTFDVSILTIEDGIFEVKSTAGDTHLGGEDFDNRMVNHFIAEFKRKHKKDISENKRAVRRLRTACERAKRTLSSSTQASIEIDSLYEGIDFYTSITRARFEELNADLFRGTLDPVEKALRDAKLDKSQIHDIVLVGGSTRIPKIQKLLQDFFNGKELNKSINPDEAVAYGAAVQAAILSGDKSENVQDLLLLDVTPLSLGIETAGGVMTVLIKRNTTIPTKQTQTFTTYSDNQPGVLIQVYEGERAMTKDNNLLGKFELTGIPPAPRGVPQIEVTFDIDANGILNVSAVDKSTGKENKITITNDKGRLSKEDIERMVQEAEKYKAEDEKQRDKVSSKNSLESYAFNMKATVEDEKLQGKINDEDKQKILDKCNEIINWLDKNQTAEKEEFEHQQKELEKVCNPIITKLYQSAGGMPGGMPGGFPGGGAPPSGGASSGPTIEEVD
# Profilin-1, P07737, sequence (P07737 whole entry): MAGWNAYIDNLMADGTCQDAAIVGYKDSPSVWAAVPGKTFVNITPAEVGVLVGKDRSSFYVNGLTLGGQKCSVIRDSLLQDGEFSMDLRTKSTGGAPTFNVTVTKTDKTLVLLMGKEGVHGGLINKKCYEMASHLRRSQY
# Heat shock 70 kDa protein 1B, sequence (P0DMV9 whole entry): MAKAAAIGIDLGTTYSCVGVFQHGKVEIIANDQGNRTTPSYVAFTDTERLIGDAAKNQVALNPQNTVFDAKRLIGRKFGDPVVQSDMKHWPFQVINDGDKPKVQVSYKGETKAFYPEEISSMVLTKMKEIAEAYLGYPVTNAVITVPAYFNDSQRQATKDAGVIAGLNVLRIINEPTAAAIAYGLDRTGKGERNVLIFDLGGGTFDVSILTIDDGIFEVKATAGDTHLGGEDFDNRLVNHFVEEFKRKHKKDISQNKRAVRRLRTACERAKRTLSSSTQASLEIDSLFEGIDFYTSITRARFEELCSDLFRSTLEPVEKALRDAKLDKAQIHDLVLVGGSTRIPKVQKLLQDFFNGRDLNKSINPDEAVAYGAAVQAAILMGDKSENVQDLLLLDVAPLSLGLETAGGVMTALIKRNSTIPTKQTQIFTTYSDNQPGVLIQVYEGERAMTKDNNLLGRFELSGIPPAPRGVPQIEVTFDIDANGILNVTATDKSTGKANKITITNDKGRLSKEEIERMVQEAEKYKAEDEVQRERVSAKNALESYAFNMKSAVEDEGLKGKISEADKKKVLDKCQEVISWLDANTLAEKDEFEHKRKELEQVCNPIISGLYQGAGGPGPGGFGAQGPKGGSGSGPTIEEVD
substance,measurement,setting,value
"Large ribosomal subunit protein bL32, P0A7N4",listed as a hit,[1],yes
"Elongation factor 2, P13639",listed as a hit,[2],yes
same,listed as a hit,[3],yes
"Polyubiquitin-B, P0CG47",listed as a hit,[2],yes
same,listed as a hit,[4],yes
same,listed as a hit,[5],yes
same,listed as a hit,[6],yes
"Small ribosomal subunit protein uS19, P0A7U3",listed as a hit,[7],yes
"Small ribosomal subunit protein uS4, P0A7V8",listed as a hit,[8],yes
"Small ribosomal subunit protein uS10, P0A7R5",listed as a hit,[9],yes
same,listed as a hit,[10],yes
"Large ribosomal subunit protein bL9, P0A7R1",listed as a hit,[11],yes
"Small ribosomal subunit protein uS2, P0A7V0",listed as a hit,[10],yes
same,listed as a hit,[12],yes
"Profilin-1, P07737",listed as a hit,[13],yes
"Large ribosomal subunit protein bL31, P0A7M9",listed as a hit,[7],yes
same,listed as a hit,[14],yes
"Large ribosomal subunit protein bL28, P0A7M2",listed as a hit,[15],yes
"Large ribosomal subunit protein bL19, P0A7K6",listed as a hit,[16],yes
"Large ribosomal subunit protein eL28, P46779",listed as a hit,[17],yes
"Peptidyl-prolyl cis-trans isomerase A, P62937",listed as a hit,[3],yes
"Small ribosomal subunit protein uS5, P0A7W1",listed as a hit,[12],yes
"Small ribosomal subunit protein uS7, P02359",listed as a hit,[18],yes
same,listed as a hit,[19],yes
same,listed as a hit,[9],yes
same,listed as a hit,[20],yes
"Small ribosomal subunit protein uS9, P0A7X3",listed as a hit,[9],yes
"Large ribosomal subunit protein uL16, P27635",listed as a hit,[21],yes
same,listed as a hit,[22],yes
"Large ribosomal subunit protein eL15, P61313",listed as a hit,[23],yes
"Small ribosomal subunit protein bS18, P0A7T7",listed as a hit,[24],yes
"Large ribosomal subunit protein bL27, P0A7L8",listed as a hit,[7],yes
"Actin, alpha skeletal muscle, P68133",listed as a hit,[25],yes
"Small ribosomal subunit protein uS4, P46781",listed as a hit,[26],yes
"Small ribosomal subunit protein uS11, P0A7R9",listed as a hit,[9],yes
"Large ribosomal subunit protein uL4, P36578",listed as a hit,[27],yes
same,listed as a hit,[28],yes
same,listed as a hit,[22],yes
